Compound activity (PubChem BioAssay)
uPA generation = inhibitors of cell surface uPA generation; Potency, µM (highest dose often 38.3 µM), inactives show at the top dose activity change, negative = inhibition, most hits filed as inhibitors; 330,000 compounds, 0.31% hits; AID 540303; cell surface uPA generation assay, qHTS; active means well fitted inhibition curve with a large enough effect; inconclusive means small, poorly fitted or top-dose-only effect; inactive means no such curve, though single readings can be large or run the other way; tested in mouse RAW 264.7 cells; further: potency means the concentration at half of the fitted maximal effect; on the % scale 0 is the no-effect control and ±100 the full control effect; nearly all actives have a fitted effect of over 55% in size
CCT modulator = cytosolic chaperonin activity modulation | purified chaperonin ATPase assay, HTRF ADP detection, 30 min | activity change, % (test concentration not listed), hits read low | 360,000 compounds, 0.3% hits | AID 651819; in the data active means activity change below about -30%; further: on the % scale 0 is the no-effect control and ±100 the full control effect
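TRiC at 40 or 20 nM final (batch-dependent) in 30 mM Tris pH 7.4, 100 mM KCl, 5 mM MgCl2, 1 mM DTT, with compound at single 76 uM and 10 uM ATP, 30 min at 37 deg C. ADP detected by HTRF Transcreener, 665/615 ratio.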
GLP1R inv ag = GLP-1 receptor (human) inverse agonism. 410,000 compounds, 1.6% hits. Potency, µM (series often up to 38.3 µM), for the others: at the highest dose activity change, negative = inhibition, hits mostly inhibitors. P43220. AID 624417. HEK293 GLP-1R CRE-luciferase, luminescence, 24 h; GLP-1R form is constitutively active; further: potency means the concentration at half of the fitted maximal effect; on the % scale 0 is the no-effect control and ±100 the full control effect; nearly all actives have a fitted effect of over 55% in size
Target sequence (P43220 whole entry, looked up): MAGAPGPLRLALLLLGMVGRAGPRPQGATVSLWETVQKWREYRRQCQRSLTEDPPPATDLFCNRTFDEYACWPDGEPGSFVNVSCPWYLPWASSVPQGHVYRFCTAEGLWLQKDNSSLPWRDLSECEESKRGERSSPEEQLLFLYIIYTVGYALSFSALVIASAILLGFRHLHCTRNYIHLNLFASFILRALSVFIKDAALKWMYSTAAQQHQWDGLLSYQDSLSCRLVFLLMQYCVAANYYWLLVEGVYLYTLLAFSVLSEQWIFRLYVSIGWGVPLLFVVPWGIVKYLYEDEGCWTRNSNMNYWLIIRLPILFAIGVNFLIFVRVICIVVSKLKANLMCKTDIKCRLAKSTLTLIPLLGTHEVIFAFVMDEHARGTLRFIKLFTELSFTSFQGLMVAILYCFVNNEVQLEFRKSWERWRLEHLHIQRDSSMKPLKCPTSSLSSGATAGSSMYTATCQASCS
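Inverse agonists were sought by their lowering of basal cAMP reporter luciferase output in HEK293 cells stably carrying constitutively active human GLP-1R, after 24 h compound treatment.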
GLP1R ag = agonists of human GLP-1 receptor; HEK293 GLP-1R CRE-luciferase, luminescence, 4-6 h; cells express a hypersensitive GLP-1R form; Potency, µM (titrated, usually from 45.6 µM), inactives show top-dose activation, most hits filed as activators; 380,000 compounds, 0.007% hits; further: potency means the concentration at half of the fitted maximal effect; % of control where 0% means no effect
MmCpn inh = blocks the Methanococcus maripaludis chaperonin Mm-Cpn. AID 504842. Potency, µM (doses to about 76.9 µM), for inactives: top-dose activity, negative = inhibition, hits mostly inhibitors. purified Mm-Cpn ATPase, ADP Transcreener TR-FRET. 330,000 compounds, 0.031% hits; further: potency means the concentration at half of the fitted maximal effect; on the % scale 0 is the no-effect control and ±100 the full control effect; nearly all actives have a fitted effect of over 80% in size
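Purified archaeal chaperonin (25 nM final) was preincubated with compound for 10 min at 37°C, then ATP (10 uM final) was added for 30 min at 37°C in Tris pH 7.4/KCl/MgCl2/DTT buffer. ADP was quantified by HTRF Transcreener TR-FRET.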
HEK293 tox = cytotoxic in the GLP-1 receptor inverse agonist counter-screen. Potency, µM (doses to about 38.3 µM), for inactives: at the highest dose activity change, negative = inhibition, hits mostly inhibitors. HEK293 cAMP-luciferase reporter cells, luminescence, 24 h. 410,000 compounds, 0.13% hits;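 further: loss of luciferase light is scored as toxicity; potency means the concentration at half of the fitted maximal effect; on the % scale 0 is the no-effect control and ±100 the full control effect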
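1536-well qHTS counterscreen of the MLSMR; 200 cells/uL, 12 h pre-incubation, 23 nL cpd, 24 h at 37 deg C 5% CO2, luciferase detection reagent, 12 min RT, luminescence. Inhibition = undesired.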
An asterisk follows results filed as active; ? = inconclusive; . = not tested or not shown; ! = repeats disagree; [ ] = another dose, or the depositor's remark. In the library only some 2.2% were active in any assay of this set; here they are far more common. Unless noted, the call rests on the fitted dose curve; in most records, active means well fitted curve in the direction sought with a large enough effect; inconclusive means small, poorly fitted or top-dose-only effect, or another doubt; inactive means no such curve, though single readings can be large; an effect the other way counts as inactive or inconclusive.

SMILES	uPA generation	CCT modulator	GLP1R inv ag	GLP1R ag	MmCpn inh	HEK293 tox
O=C(CSc1nnc(Cc2cccs2)n1-c1ccccc1)NC1CCCCC1	-3%	1	1.4µM*	-3%	1%	-15%
CCCCCC(=O)N1C[C@H](O)[C@@H](n2cc(-c3ccc(F)cc3)nn2)C[C@@H]1c1ccccc1	.	0	-23%	-1%	.	-3%
CSc1ccc(C2c3c(-c4ccccc4O)n[nH]c3C(=O)N2Cc2ccncc2)cc1 (centres undefined)	.	.	-19%	.	.	-16%
COc1ccc(C(=O)NCCN(C)C)c2nc3ccccc3cc12	-12%	-3	?	-23%	.	?
COc1ccc(NC(=O)CC2C(=O)N(c3ccc(C)cc3)C(=O)N2CCc2ccccc2)cc1 (centres undefined)	.	.	-29%	.	.	-2%
CCC(=O)c1ccc(N2CCN(C(=O)c3ccccc3F)CC2)c(F)c1	4%	1	3%	12%	-1%	0%
Cc1ncsc1C(=O)N1N=C2/C(=C/c3ccccc3)CCCC2C1c1ccccc1 (centres undefined)	-1%	-1	4µM*	-2%	0%	-13%
COc1ccc2[nH]c3c4c(ccc3c2c1)C(=O)C=CC4=O	3.2µM*	0	?	11%	0%	7.9µM*
O=C(CN1CCN(CC(=O)Nc2ccc3c(c2)OC2(CCCCC2)O3)CC1)Nc1cccc(F)c1	-7%	-1	10µM*	-7%	.	?
O=C(c1cccs1)c1cn(CCOc2ccccc2F)c2ccccc12	.	.	2%	.	.	4%
COc1ccccc1-n1c(SCC(=O)Nc2cccc(S(N)(=O)=O)c2)nc2ccccc2c1=O	0%	0	34%	18%	3%	5%
COc1ccc(C(=O)Nc2nc3ccccc3[nH]2)cc1	-23%	-1	?	-5%	1%	?
Cc1cccc(/C=N/Nc2ccc3ccccc3n2)c1	8.9µM*	-1	10µM*	-6%	-7%	?
Cc1ccccc1OCCCCCCN1CCNCC1	-8%	1	2.2µM*	7%	.	2%
CC(C)(C)c1csc(NC(=O)c2ccncc2)n1	-3%	-6	25%	2%	-1%	7%
CC(=O)c1ccc(NS(=O)(=O)c2cc(-c3cc(C)no3)ccc2C)cc1	.	.	-52%	.	.	-25%
Cc1cccc(-n2ncc3c(NC4CCCC4)ncnc32)c1	.	.	?	.	.	-23%
Cc1ccc(-c2noc(CN(C(=O)CCCCCN3C(=O)c4ccccc4C3=O)C(C)C)n2)cc1	-8%	-6	6.3µM*	3%	-1%	-7%
C/C(=N\Nc1nc(N2CCCCC2)nc(N2CCOCC2)n1)c1ccccc1O	-4%	-2	2.5µM*	23%	0%	-2%
COc1ccccc1NS(=O)(=O)c1cccc(NC(=O)Nc2ccccc2)c1	4%	1	5.6µM*	-10%	-2%	?
COc1ccc(CNC(=O)CCCN2C(=O)CCn3nc(-c4cn(C)c5ccccc45)cc32)cc1	.	.	-18%	.	.	2%
Cc1ccc(C2c3[nH]c4ccccc4c3CCN2C(=O)c2ccccc2Br)cc1 (centres undefined)	.	.	?	.	.	-9%
O=C(Nc1ccc(Cl)cc1Cl)c1ccc2c(c1)OCCO2	4.5µM*	-5	-29%	0%	-3%	-9%
Cc1ccc(C)c(N2CCN(C(=O)c3ccc(CS(=O)Cc4ccc(Cl)cc4)o3)CC2)c1 (centres undefined)	2%	3	10µM*	-4%	0%	-23%
CCCSS/C(CCO)=C(/C)N(C=O)Cc1cnc(C)nc1N	.	.	.	-3%	.	.
SMILES	uPA generation	CCT modulator	GLP1R inv ag	GLP1R ag	MmCpn inh	HEK293 tox
Cc1ccc(CN2CCc3c(OCc4ccc(F)cc4)cccc3C2=O)cc1	-7%	-1	4.5µM*	13%	-2%	12%
COc1ccc(C2(c3ccc(OC)cc3)NC(=O)N(CC(=O)N(C)C3CCC(C)CC3)C2=O)cc1 (centres undefined)	-7%	-3	?	-7%	-3%	-11%
CCCCCOC(=O)CC(C(=O)OCCCCC)N1CCCCC1 (centres undefined)	8%	-1	13µM*	10%	2%	12%
CC12CCC(=O)N1C(C(=O)Nc1nc3ccc(Cl)cc3s1)CS2 (centres undefined)	-7%	0	2.8µM*	16%	0%	-3%
CCOc1ccc(CCN2C(=S)N([C@@H](CC(C)C)CN3CCC[C@@H]3CN3C(=S)NC[C@@H]3CC(C)C)C[C@@H]2Cc2ccc(O)cc2)cc1	.	1	?	2%	.	-21%
CCN(C(=O)CSc1nc(-c2ccccc2)no1)c1cccc(C)c1	.	.	1.3µM*	.	.	-22%
COc1cc2sc(-c3ccc(S(C)(=O)=O)cc3)c(C(=O)NCc3ccc(C)o3)c2cc1OC	-9%	0	4%	0%	50µM*	-11%
COc1cc2[nH]c(=O)n(Cc3ccc(C(=O)N4CCN(c5cc(Cl)ccc5C)CC4)cc3)c(=O)c2cc1OC	.	.	-29%	0%	.	-4%
CCOc1ccccc1OCCN1CCC(Cc2ccccc2)CC1	5%	1	?	10%	2%	?
CC(=O)N(CCC(Cc1ccccc1)c1ccc2c(c1)OCO2)Cc1ccc(Cl)cc1 (centres undefined)	0%	-5	11µM*	-2%	0%[15.4 µM]	?
CCCn1nc2cc(C(=O)NCc3ccc(OC(F)(F)F)cc3)ccc2c1OCC	6%	-2	?	8%	1%	0%
COc1ccccc1CNC(=O)c1cc2ccc3ccc(C)[nH]c3c2n1	.	.	10µM*	-2%	.	-8%
COc1ccc(-n2nc(C(=O)N3CCN(c4ccccc4OC)CC3)c3c4ccccc4n(C)c3c2=O)cc1Cl	.	.	10%	.	.	-6%
COc1cc(OC)c(NC(=O)C(C)n2c(=O)cc(-c3ccccc3)c3c(C)nn(C)c32)cc1Cl (centres undefined)	.	.	10%	.	.	5%
CC1CN(c2nc3ccccc3nc2SCC(=O)Nc2cccc(C(F)(F)F)c2)CC(C)O1 (centres undefined)	-23%	-10	11µM*	-6%	.	?
